Holding throughout (set-up): scale not given: direction of the effect not stated beside the values
Test [1] addresses Protein translocase subunit SecA (Escherichia coli (strain K12)) (UniProt P10408). The experiment in a line: Assay to Identify E. coli SecA ATPase Inhibitors. It counts as functional. Particulars: 30 µM.
The target of test [2] is T1, Ubiquitin-activating enzyme e1, putative (Leishmania donovani (strain BPK282A1)) (UniProt E9BSI1).
T1 sequence (whole entry): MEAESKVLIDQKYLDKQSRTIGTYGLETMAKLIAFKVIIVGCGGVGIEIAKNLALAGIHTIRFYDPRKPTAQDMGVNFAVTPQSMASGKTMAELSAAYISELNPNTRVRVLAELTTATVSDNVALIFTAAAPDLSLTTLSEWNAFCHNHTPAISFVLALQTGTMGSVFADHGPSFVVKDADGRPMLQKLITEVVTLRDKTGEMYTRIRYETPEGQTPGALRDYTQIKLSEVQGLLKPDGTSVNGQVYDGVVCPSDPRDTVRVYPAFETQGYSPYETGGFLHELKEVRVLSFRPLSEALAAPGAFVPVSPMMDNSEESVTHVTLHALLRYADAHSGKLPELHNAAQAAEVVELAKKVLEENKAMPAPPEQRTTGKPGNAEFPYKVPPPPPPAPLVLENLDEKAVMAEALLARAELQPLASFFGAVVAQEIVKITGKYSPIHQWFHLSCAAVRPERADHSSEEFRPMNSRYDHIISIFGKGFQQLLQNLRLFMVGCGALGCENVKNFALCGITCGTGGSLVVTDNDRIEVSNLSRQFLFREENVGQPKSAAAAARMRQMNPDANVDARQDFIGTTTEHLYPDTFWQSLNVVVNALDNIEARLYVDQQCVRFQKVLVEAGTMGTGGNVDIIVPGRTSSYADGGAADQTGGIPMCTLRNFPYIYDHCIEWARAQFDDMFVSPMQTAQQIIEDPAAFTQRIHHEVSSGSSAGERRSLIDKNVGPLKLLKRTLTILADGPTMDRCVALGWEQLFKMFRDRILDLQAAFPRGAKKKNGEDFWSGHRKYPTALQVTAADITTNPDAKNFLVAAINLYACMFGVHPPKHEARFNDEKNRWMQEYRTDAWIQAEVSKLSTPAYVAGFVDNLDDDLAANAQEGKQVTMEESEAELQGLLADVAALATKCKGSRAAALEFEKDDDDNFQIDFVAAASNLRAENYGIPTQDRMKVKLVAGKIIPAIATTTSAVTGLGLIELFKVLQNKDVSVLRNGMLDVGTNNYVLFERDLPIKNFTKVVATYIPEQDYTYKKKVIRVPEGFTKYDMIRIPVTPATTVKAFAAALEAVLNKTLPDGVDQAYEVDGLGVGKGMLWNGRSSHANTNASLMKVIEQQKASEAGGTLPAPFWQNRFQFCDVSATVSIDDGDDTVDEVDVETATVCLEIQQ
Kind of test: Leishmania donovani Ubiquitin Activating Enzyme (LdE1). It counts as functional. Particulars: 30 µM.

The target of test [3] is AMP-activated protein kinase, AMPK (Homo sapiens) (UniProt P54646+O43741+P54619+Q9UGJ0+Q9Y478+Q13131+Q9UGI9). The experiment in a line: AMP-dependent Kinase enzyme assay. An in vitro enzyme assay that detects ADP turnover that is directly proportional to AMPK activity. This uses naive AMPK that is activated during the assay with MK-8722. Particulars: 30 µM. The class given is functional.

For test [4], the target named is Sialic acid-binding Ig-like lectin 9 (Homo sapiens) (UniProt Q9Y336). Kind of test: Hs-Siglec9 ALPHAscreen SOP 20170721. The following applies: 10 µM.
Sequence of Sialic acid-binding Ig-like lectin 9 (Homo sapiens) (Q9Y336 whole entry): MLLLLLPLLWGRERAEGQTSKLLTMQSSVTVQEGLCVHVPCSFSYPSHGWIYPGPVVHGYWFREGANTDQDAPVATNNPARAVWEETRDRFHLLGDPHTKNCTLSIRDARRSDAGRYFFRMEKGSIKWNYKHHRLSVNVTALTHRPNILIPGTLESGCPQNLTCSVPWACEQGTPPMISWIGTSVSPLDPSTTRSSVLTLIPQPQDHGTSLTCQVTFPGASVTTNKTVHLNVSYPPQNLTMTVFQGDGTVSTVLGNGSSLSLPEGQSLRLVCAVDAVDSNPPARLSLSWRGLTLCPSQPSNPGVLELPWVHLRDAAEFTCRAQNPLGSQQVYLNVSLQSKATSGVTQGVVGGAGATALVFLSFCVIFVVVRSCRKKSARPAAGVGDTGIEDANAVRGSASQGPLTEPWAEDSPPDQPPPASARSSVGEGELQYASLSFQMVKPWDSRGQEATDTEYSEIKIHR
The next test deals with Trypanosoma cruzi. Kind of test: Trypanosoma cruzi phosphomannomutase and mannose-1-phosphate guanylyltransferase assay. It counts as functional. Particulars: 10 µM.
Test [5] has as its target T2, Arginase-2, mitochondrial (Homo sapiens) (UniProt P78540).
T2 sequence (whole entry): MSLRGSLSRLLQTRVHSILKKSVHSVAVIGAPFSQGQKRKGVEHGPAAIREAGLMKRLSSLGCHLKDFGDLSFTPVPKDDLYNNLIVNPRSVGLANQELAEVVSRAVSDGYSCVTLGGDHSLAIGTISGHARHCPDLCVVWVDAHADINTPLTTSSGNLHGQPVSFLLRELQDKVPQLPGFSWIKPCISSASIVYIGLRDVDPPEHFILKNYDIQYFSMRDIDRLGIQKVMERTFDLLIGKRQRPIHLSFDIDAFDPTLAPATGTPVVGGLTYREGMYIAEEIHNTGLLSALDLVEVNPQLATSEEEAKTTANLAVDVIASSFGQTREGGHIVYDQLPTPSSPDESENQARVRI
Kind of test: in vitro enzyme assay to detect the production of urea directly proportional to the activity of Arginase II. Also: in the data most compounds retested in dose-response had high values. The class given is functional. Particulars: 33.3 µM.

The target in test [6] is T3, Proteasome subunit beta (Trypanosoma cruzi) (UniProt O96673).
T3 sequence (whole entry): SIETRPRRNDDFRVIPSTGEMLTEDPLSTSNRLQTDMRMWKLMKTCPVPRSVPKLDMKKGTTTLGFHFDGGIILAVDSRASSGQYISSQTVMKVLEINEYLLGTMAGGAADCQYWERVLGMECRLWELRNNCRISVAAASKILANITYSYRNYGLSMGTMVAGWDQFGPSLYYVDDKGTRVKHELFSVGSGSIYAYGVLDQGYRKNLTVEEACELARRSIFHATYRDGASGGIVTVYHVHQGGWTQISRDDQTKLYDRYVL
The experiment in a line: Trypanosoma cruzi proteasome chymotrypsin-like activity (TcProtChymo) assay. Also: in the data most compounds retested in dose-response had high values. It counts as functional. The following applies: 9.37 µM.

The species named for another test is Homo sapiens. The experiment in a line: To identify inhibition of the IFN signalling (Jak-Stat) pathway via expression of an eGFP reporter gene under the control of an IFN-stimulated response element (ISRE) containing MxA promoter. It counts as functional. The following applies: 30 µM.
For test [7], the target named is T4, Tyrosyl-tRNA synthetase, putative (Trypanosoma cruzi (strain CL Brener)) (UniProt Q4DSP6).
T4 sequence (whole entry): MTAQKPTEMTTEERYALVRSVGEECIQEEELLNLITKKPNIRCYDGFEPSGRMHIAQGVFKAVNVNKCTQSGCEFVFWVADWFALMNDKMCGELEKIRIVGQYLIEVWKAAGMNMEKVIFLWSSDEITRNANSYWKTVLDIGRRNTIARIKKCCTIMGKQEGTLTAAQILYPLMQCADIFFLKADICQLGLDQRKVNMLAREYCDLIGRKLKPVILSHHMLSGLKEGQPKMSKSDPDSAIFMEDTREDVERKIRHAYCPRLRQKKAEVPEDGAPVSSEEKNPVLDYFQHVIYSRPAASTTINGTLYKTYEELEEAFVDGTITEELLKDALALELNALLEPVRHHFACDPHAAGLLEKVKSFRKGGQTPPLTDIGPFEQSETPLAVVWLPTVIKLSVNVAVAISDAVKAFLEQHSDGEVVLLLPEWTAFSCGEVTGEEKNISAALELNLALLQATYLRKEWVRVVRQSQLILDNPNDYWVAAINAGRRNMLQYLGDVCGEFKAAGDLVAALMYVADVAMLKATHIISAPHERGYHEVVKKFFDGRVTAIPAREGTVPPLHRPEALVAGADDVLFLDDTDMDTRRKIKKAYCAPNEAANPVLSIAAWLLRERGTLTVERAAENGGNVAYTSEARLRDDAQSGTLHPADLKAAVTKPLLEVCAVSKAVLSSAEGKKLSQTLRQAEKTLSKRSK
The experiment in a line: Trypanosoma cruzi tyrosyl tRNA synthetase (TcYRS) _High Tyrosine SOP. Also: in the data most compounds retested in dose-response had high values. The class given is functional. Particulars: 30 µM.

The target of test [8] is T4, Tyrosyl-tRNA synthetase, putative (Trypanosoma cruzi (strain CL Brener)). Kind of test: Trypanosoma cruzi tyrosyl tRNA synthetase (TcYRS) SOP. The class given is functional. Particulars: 30 µM.
The target in test [9] is Chromo domain-containing protein 1 (Saccharomyces cerevisiae (strain ATCC 204508 / S288c) (Baker's yeast)) (UniProt P32657). Kind of test: ScCHD-1 Enzyme Inhibition Assay. Also: in the data most compounds retested in dose-response had high values. The class given is functional. The following applies: 30 µM.
Sequence of Chromo domain-containing protein 1 (Saccharomyces cerevisiae (strain ATCC 204508 / S288c) (Baker's yeast)) (P32657 whole entry, the tested form may be a part): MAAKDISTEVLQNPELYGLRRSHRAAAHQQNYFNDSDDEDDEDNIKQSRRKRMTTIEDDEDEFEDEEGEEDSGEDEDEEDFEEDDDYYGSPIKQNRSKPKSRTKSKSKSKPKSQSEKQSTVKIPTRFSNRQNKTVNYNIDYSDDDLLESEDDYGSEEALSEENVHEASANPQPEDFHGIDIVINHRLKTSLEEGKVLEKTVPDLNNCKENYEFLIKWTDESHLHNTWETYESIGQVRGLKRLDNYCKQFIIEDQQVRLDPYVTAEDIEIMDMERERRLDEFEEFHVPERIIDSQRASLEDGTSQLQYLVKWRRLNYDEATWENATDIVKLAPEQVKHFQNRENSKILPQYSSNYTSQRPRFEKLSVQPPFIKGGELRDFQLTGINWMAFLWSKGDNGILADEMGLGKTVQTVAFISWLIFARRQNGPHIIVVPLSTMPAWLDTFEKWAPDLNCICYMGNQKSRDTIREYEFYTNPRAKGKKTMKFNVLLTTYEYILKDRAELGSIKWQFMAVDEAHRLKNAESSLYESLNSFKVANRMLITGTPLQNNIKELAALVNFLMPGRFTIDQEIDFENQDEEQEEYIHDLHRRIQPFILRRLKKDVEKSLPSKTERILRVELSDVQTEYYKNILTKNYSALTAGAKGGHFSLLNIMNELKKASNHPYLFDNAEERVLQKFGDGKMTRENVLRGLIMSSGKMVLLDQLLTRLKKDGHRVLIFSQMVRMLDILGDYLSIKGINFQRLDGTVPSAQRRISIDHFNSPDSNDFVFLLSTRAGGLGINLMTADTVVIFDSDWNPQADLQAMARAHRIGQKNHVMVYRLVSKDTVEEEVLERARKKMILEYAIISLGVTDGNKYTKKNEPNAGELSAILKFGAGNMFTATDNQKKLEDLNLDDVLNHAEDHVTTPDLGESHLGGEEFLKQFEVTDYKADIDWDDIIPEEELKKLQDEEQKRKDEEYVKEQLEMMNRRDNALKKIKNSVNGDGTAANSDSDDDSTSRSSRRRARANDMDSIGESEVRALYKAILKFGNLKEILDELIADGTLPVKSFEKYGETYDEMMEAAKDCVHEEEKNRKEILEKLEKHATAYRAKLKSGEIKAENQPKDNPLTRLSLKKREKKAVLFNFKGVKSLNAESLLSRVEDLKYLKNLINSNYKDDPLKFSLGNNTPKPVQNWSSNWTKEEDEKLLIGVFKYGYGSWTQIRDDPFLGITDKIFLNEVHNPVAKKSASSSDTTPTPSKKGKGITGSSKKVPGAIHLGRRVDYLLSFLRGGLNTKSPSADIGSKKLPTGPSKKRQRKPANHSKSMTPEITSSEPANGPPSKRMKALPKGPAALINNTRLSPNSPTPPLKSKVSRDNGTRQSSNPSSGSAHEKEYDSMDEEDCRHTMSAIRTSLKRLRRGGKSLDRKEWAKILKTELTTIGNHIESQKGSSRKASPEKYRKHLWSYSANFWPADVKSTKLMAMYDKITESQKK

For some of these results: Results with a measured potency or affinity are listed apart.

Sequence of Protein translocase subunit SecA (Escherichia coli (strain K12)) (P10408 whole entry): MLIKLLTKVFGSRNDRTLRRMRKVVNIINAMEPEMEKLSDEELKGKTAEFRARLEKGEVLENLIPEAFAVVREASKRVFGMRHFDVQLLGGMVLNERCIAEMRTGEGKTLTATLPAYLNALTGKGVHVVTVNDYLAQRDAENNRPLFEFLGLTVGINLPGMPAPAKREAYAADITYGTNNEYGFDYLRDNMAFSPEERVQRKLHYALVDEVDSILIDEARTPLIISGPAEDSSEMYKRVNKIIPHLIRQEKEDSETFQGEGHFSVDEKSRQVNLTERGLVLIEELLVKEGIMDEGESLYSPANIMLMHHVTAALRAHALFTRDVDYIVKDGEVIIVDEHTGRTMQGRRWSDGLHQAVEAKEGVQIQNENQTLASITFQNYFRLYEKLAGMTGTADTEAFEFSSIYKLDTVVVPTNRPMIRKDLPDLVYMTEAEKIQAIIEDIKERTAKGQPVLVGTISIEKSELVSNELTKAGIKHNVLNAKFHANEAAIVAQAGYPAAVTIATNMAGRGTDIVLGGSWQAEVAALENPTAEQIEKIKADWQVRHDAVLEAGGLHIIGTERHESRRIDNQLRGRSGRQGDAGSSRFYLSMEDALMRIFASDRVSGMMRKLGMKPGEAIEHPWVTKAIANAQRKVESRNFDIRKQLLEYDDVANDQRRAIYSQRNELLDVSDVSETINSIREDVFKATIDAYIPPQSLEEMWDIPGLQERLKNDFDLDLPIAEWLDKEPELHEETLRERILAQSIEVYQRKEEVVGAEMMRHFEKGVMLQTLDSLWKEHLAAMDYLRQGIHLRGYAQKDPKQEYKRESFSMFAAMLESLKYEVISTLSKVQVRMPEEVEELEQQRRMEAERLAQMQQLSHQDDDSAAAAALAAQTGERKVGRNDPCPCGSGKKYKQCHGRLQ

Consider `CCn1c(CN2CCN(CC(N)=O)CC2)nc2c(F)cccc21`, for which the Percent Effect in test [1] is -3.22%; in test [2], 5.26%; in test [3], 7.34%; in test [4], 6.21%; in the test on Trypanosoma cruzi, 8.84%; in [5] it was -2.3%. Moreover, the Percent Effect in [6] is 1.34%; in the test filed under Homo sapiens, -11.4%; in test [7], 7.35%; in [8], 9.76%; in test [9], -5.52%.
With `CCC1CCCN(C(=O)Cc2csc(-c3ncccn3)n2)C1` (stereo unspecified), the Percent Effect is -2.19% in test [1]; 21.1% in test [2]; 0.0664% in test [3]; -8.02% in test [4]; 5.26% in the test on Trypanosoma cruzi; -1.92% in [5]. Moreover, the Percent Effect in test [6] is 24.1%; in the test filed under Homo sapiens, 25.1%; in [7], 5.39%; in test [8], 17.1%; in test [9], -12.4%.
On to `CCC(C)c1noc(C2CCN(C(=O)c3cccs3)CC2)n1` (stereo unspecified), for which the Percent Effect was -0.878% in [1]; 7.79% in [2]; 1.18% in test [3]; 3.86% in [4]; -2.65% in the test on Trypanosoma cruzi; -2.76% in [5]. The Percent Effect is 13.8% in test [6]; 23.9% in the test listed under Homo sapiens; 4.3% in test [7]; 11.1% in [8]; -1.15% in test [9].
`Cc1nn2c(N3CCC(O)CC3)cc(-c3ccccc3)nc2c1C`: the Percent Effect in [1] is -3.77%; in [2] it was 5.48%; in [3] it was -0.844%; in test [4] it was 1.98%; in the test on Trypanosoma cruzi, -3.57%; in test [5] it was -3.99%. Further, the Percent Effect in test [6] was 11%; in the test filed under Homo sapiens, 16%; in [7] it was 5.21%; in test [8], 13.6%; in test [9], -5.15%.
On to `FC(F)(F)COCCN1CCN(c2ccc3nncn3n2)CC1`, for which the Percent Effect in test [1] was -4.65%; in test [2] it was 10.4%; in test [3] it was 0.707%; in test [4], 9.49%; with Trypanosoma cruzi it was 4.87%; in [5] it was -3.92%. In addition, the Percent Effect in [6] is 2.87%; in the test listed under Homo sapiens, -15.5%; in [7], 5.83%; in test [8], 14.6%; in [9], -6.46%.
As for `Cc1ccc(C(O)CNC(=O)NCc2nc(C)cs2)cc1` (stereo unspecified), the Percent Effect in [1] is -1.18%; in [2], 5.41%; in test [3], 2.46%; in test [4] it was 3.69%; with Trypanosoma cruzi it was -6.56%; in test [5], 1.43%. Moreover, the Percent Effect was 12.9% in [6]; 5.94% in the test filed under Homo sapiens; 2.65% in [7]; 12.2% in test [8]; -3.85% in [9].
Consider `CCC1=N[C@@]2(CC[C@@H]3CN(S(=O)(=O)N(C)C)C[C@@H]32)C(=O)N1CC(C)C`, for which the Percent Effect is -1.28% in test [1]; 10.4% in test [2]; -3.92% in test [3]; 6.82% in [4]; -2.07% in the test with Trypanosoma cruzi; 3.23% in test [5]. Besides, the Percent Effect is -0.696% in test [6]; -7.21% in the test listed under Homo sapiens; 5.29% in test [7]; 11.5% in [8]; -6.8% in test [9].
`COc1cc(C)nc(N2CCN(C(=O)c3ccc(Cl)o3)CC2)n1`: the Percent Effect was -3.23% in test [1]; 2.7% in [2]; -4.07% in [3]; -1.86% in [4]; 2.17% with Trypanosoma cruzi; -0.802% in test [5]. The Percent Effect in test [6] was -3.06%; in the test listed under Homo sapiens it was -0.0966%; in test [7], 2.46%; in test [8], 3.7%; in test [9] it was 1.52%.
With `O=C(c1cnn(-c2ccccc2F)c1)N1CCN(CCO)CC1`, the Percent Effect in test [1] is -0.313%; in test [2] it was 2.67%; in test [3], -3.7%; in test [4], 3.26%; with Trypanosoma cruzi it was 5.36%; in [5], 16.1%. In addition, the Percent Effect is 0.698% in test [6]; -20% in the test listed under Homo sapiens; -0.546% in test [7]; 3.7% in [8]; -1.23% in test [9].
Consider `CCc1nc(C2CCCN2Cc2nc(CCOC)no2)no1` (stereo unspecified), for which the Percent Effect in test [1] is -3.77%; in [2], 10.4%; in test [3], -0.579%; in test [4], 7.16%; in the test on Trypanosoma cruzi, 6.59%; in [5], -5.52%. The Percent Effect is 3.49% in test [6]; -6.27% in the test listed under Homo sapiens; 3.23% in test [7]; 11.1% in test [8]; -7.19% in test [9].
For the molecule `O=C(c1ccc(Cl)cc1)N1CCCn2nnc(Cn3cccn3)c2C1`, the Percent Effect was -2.51% in test [1]; 16.2% in test [2]; 3.45% in [3]; 15.3% in test [4]; 4.2% with Trypanosoma cruzi; 8.19% in test [5]. For the same molecule, the Percent Effect in test [6] is 16.6%; in the test listed under Homo sapiens, 8.78%; in [7], 5.38%; in [8], 16.1%; in test [9], -7.62%.

The record behind these values is ChEMBL document CHEMBL3988442, “University of Dundee, Small-Polar-MMV Screening Library” (2021).
